From ChEMBL document CHEMBL3988442, “University of Dundee, Small-Polar-MMV Screening Library” (2021)
Out of some 48,000 compounds screened, about 13,000 (27%) showed an effect of 50% or more. The list shows a part of the results.

System: Wolbachia pipientis
Assay: Anti-Wolbachia Cell-Based Screen
Assay type: functional
Design: scale not given: in the data most compounds retested in dose-response had high values
Details: 5 µM

Compound | Percent Effect [%]
Cc1cc(NC(=O)CNCc2csc(-c3ncccn3)n2)ccc1Cl | 12.11
NCc1cn(-c2ccccc2C(=O)NCc2ccccc2)cn1 | 2.452
CCN(Cc1cnn(C)c1)C(=O)c1ccccc1O | -0.8063
CCOC(C)C(=O)Nc1ccc(Sc2nncn2C)c(Cl)c1 (centres undefined) | -6.719
COc1cccc(F)c1C(C)NC(=O)NCCc1ccc(C)nc1 (centres undefined) | 1.538
Cc1noc(CS(=O)(=O)c2cc(F)ccc2F)n1 | 2.12
Cc1nnc(NCCc2nc3ccc(F)cc3n2C)c(C#N)c1C | -11.69
CN1CCN(S(=O)(=O)c2cccc(S(=O)(=O)C3CCS(=O)(=O)C3)c2)CC1 (centres undefined) | 83.09
O=C(c1ccc2nccnc2c1)N1C[C@@H](CN2CCCC2)[C@@H](CO)C1 | -11.65
CCn1ncc(S(=O)(=O)N[C@@H]2CC[C@@H](n3ccnc3)[C@@H]2O)c1C | 136.9
CCOCCCNC(=O)N(C)Cc1ccc(SC)c(OC)c1 | 10.44
CC(C)(C)c1noc(CCCC(=O)N2CCNC(=O)C2)n1 | -4.153
CCCc1nc(C)c(C(=O)NS(=O)(=O)c2ccc(C#N)cc2)s1 | 11.71
CCCNC(=O)c1cc2c(nc1O)CCC(C)C2 (centres undefined) | 4.186
Fc1cccc2c1CCC2NCc1cnc(N2CCOCC2)nc1 (centres undefined) | 3.105
Cc1nc(CN2C(=O)C[C@H]3[C@H]2CCN3C2CCOCC2)cs1.O=C(O)C(F)(F)F | -10.54
Cc1cc(N2CCCN(C(=O)Cc3ccc(O)c(Cl)c3)CC2)ccn1 | 6.362
CN(C)C(=O)COCc1cncc2c1CCN(Cc1ccccc1)C2.O=C(O)C(F)(F)F.O=C(O)C(F)(F)F | -0.7445
Cc1cc(C)n(C2CN(Cc3ccc(C(=O)N4CCCC4)cc3)C2)n1 | -4.233
O=C1Nc2ccccc2/C1=C1\CCCCN1 | 114.3
COCCC(=O)NCc1ccc(-c2ccccc2C(=O)O)nc1 | 88.43
Cc1cnn(CC2CCCN2C(=O)Cc2ccc3c(c2)CCO3)c1 (centres undefined) | 96.14

Compound | Percent Effect [%]
O=C(C[S+]([O-])Cc1ccc(F)cc1Cl)N1CCc2sccc2C1 (centres undefined) | -9.716
COc1ccc(CN2CCC3(CC2)CC(c2cccnc2)CO3)cc1.O=C(O)C(F)(F)F.O=C(O)C(F)(F)F (centres undefined) | 103.1
Cc1nccn1C1CCCN(C(=O)c2ccc3c(c2)NC(=O)CO3)C1 (centres undefined) | 3.537
CNC(=O)c1ccc(C2CN(C(=O)c3cncs3)CCO2)nc1 (centres undefined) | -5.383
O=C(c1ccc2nccnc2c1)N1CCN(CCO)[C@@H]2CS(=O)(=O)C[C@@H]21 | -5.397
CCn1ccnc1CN1CCN(CCC(=O)NC(C)(C)C)CC1C (centres undefined) | -7.568
CCN(CC)S(=O)(=O)N1CCCC1CC(=O)c1cccs1 (centres undefined) | 1.947
O=C(N[C@H]1CN(Cc2ccsc2)[C@@H]2CCCO[C@H]12)C1CC1.O=C(O)C(F)(F)F | 106.9
Cn1cnc2c1C(C(=O)N1CCCC1)N(CC1CC1)CC2.O=C(O)C(F)(F)F (centres undefined) | 6.577
CCc1nc(CN2CCCN(C(=O)CCSC)CC2)cs1 | -7.739
CC(=O)NCCc1ccc(S(=O)(=O)N(C)C(C)CC(C)C)s1 (centres undefined) | 2.114
CC(=O)N1CCCN(C(=O)Nc2ccccc2N2CCOC2=O)CC1 | -24.88
CCc1ccc(C2CC(=O)Nc3cc(OC)c(NS(C)(=O)=O)cc32)o1 (centres undefined) | 82.49
Cc1nc2c(c(NC3CC3)n1)CCN(C(=O)C1(C#N)CC1)CC2 | -9.329
COCCc1noc(CN(C)c2nc(C)cc(C)n2)n1 | 101
Cn1nc(C2CN(C(=O)c3cscn3)C2)c2nccnc21 | -8.374
COc1ncc(CN(C)C2CCN(C(C)C)CC2)cn1 | 134.1
CCCS(=O)(=O)N1CCC(NC(=O)c2ccc(Cl)s2)CC1 | 8.314
CCC(C)Oc1ccc(CNCCNS(C)(=O)=O)cc1Cl (centres undefined) | 97.61
Cc1occc1C(=O)N1C[C@@H]2CCCO[C@@H]2[C@H](NC(=O)CC2CC2)C1 | 111.2
O=C(O)C(F)(F)F.O=C(O)C(F)(F)F.c1cc(CN2CCC3(CCOCC3COCC3CC3)CC2)ccn1 (centres undefined) | -8.349
Cc1cccc(CO[C@H]2CN(c3nnc(C)s3)[C@@H]3CCCO[C@H]23)n1.O=C(O)C(F)(F)F.O=C(O)C(F)(F)F | -4.881

Compound | Percent Effect [%]
COc1cc(C)c(C(C)NC(=O)c2cccnc2N(C)C)cc1OC (centres undefined) | 0.4558
Cn1cccc1C(=O)N1CCc2ccc(=O)n(C)c2CC1 | 85.33
CCN(C)C1COC2(CCN(C(=O)c3ccc4[nH]ccc4c3)CC2)C1 (centres undefined) | -14.16
Cc1cc(CC(=O)NCC(O)COc2ccc(F)c(F)c2)n[nH]1 (centres undefined) | -4.204
COCCCn1ccc(NC(=O)NCCc2cccnc2)n1 | -2.122
O=C(CN1CCCC1Cn1cncn1)NC(C1CC1)C1CC1 (centres undefined) | -5.289
O=C(CCC1CCCC1)N1C[C@H]2CC[C@@H]1CN(Cc1ccncc1)C2 | 3.308
CCCc1ccc(OCCNCc2ccco2)c(OC)c1.Cl | -10.12
NC(=O)C1CN(C(=O)Nc2cc(Cl)cc(Cl)c2)CCO1 (centres undefined) | -5.843
O=C(NCCC1CN(Cc2cccnc2)CCO1)c1ccsc1 (centres undefined) | -9.218
COc1cc(N(C)Cc2cccc(-n3cccn3)c2)nc(N)n1 | -41.52
O=C(O)C1(Cc2cc(-c3ccc(F)cc3)no2)CCOCC1 | 104.3
NC(=O)Nc1cccc(F)c1C(=O)NC1CCCC1 | 2.904
Cc1ccc(C2(CN3CCN(Cc4cncn4C)CC3)CC2)cc1.Cl | 158.8
CCn1ccnc1C1CCN(C(=O)Nc2ccc(OC)cc2)CC1 | -6.796
COCC(=O)N1CCCC(C)(c2nncn2C)C1 (centres undefined) | 100.7
CN1C(=O)CC(c2ccccc2)C12CCN(c1ncccn1)CC2 (centres undefined) | -22.26
COc1cccc2c1N(S(=O)(=O)c1cc(C(=O)O)cs1)CCC2 | -3.989
COc1ncnc2c1CCN(Cc1cccc(C)n1)CC2 | 95.16
Cc1ccc(N2CCCC(NCc3nc(C)c(C)o3)C2)nn1 (centres undefined) | -3.745
Cc1c2c(C(F)F)cc(SCC(=O)O)nc2nn1C | 97.91
CCc1nnc2n1CCN(C(=O)c1cc3cc(C)ccc3[nH]1)C2 | 89.42

Compound | Percent Effect [%]
CC1=C(CCN2CCCC(O)C2)C(C)(C)CCC1 (centres undefined) | -3.829
Cc1nnc(N2CC[C@H](OCC3CC3)[C@@H](Cc3ccccc3)C2)s1.O=C(O)C(F)(F)F | -12.39
CN(CC1=CCCN(Cc2cccc(C#N)c2)C1)C(=O)c1ccco1 | 6.358
COC(=O)c1ccc(NC(C)c2ccc3c(c2)CC(=O)N3)nn1 (centres undefined) | 83.43
CC(C)COCCC(=O)NS(=O)(=O)c1ccc(Cl)s1 | 13.2
CNC(=O)c1cccc(CNC(=O)C2CC(=O)N(CCN(C)C)C2)c1 (centres undefined) | -3.95
CN(Cc1ccco1)C(=O)NCC(c1cccs1)N(C)C (centres undefined) | 1.793
CN(C)C(=O)N1CCc2c(CNc3ncccn3)cncc2C1 | -13.49
Cc1oncc1C(=O)NCC(c1ccccc1Cl)N1CCOCC1 (centres undefined) | 10.8
CN(Cc1nccn1C)c1nccc(N2CCCC(O)C2)n1 (centres undefined) | 5.071
COc1c(C2CCCN2Cc2nc(-c3ccco3)no2)c(C)nn1C (centres undefined) | 131.1
O=C(c1cccs1)N1CCC(O)(CN2CCc3ccccc3C2)C1 (centres undefined) | -8.795
CCc1nc(CCn2ccnc2-c2nccn2C)no1 | -9.052
O=C1N[C@@H]2CCN(C(=O)c3ccccc3)[C@@H]2C(=O)N1Cc1ccccc1 | -7.073
Cc1ccc(CN2CCNC(=O)C2CC(=O)N2CCSCC2)o1 (centres undefined) | -50.4
CC(C)(C)c1ccc(C2(C(=O)NCCS(N)(=O)=O)CC2)cc1 | -15.99
Cn1ccnc1CN1CCC(F)(F)C2(CCN(c3cccnc3)C2)C1.O=C(O)C(F)(F)F.O=C(O)C(F)(F)F (centres undefined) | 75.41
Cc1cc(C)c(-n2cccn2)c(CN2CCOCC(CN(C)C)C2)c1 (centres undefined) | 9.231
O=C(CCNc1ncccn1)NCCc1ccc(Cl)s1 | 4.707
CCOCC1CN(C(=O)c2ccco2)Cc2cnn(C)c21 (centres undefined) | 93.66
CC1CCN(CCNC(=O)c2ccn(-c3ccccc3)n2)CC1 | 84.83
Cc1cc2ccncc2n1CC1(O)CCN(C(=O)c2ccncc2)CC1 | 105.6

Compound | Percent Effect [%]
O[C@@H]1C[C@@H](c2nc(-c3ccccc3)no2)N(C2CCOCC2)C1 | -15.45
Cc1ccccc1CNC(=O)CN1CCN(Cc2nccn2C)CC1 | 7.197
O=C1CC[C@H]2[C@H](CCN2C(=O)C2CCCO2)N1Cc1ccncc1 (some centres undefined) | 9.155
CC(C)Nc1cc(N2CCCC3(CN(C)C(=O)O3)C2)ncn1 (centres undefined) | -4.728
Cc1nc(CCNC(Cc2ccncc2)C(F)(F)F)cs1 (centres undefined) | -2.78
CC(C)(C)CN1CCC[C@H]1c1nc(-c2cncnc2N)no1 | -5.651
CC1(c2cc[nH]n2)CCN(C(=O)c2ccc(Cl)cc2)CC1 | 120.3
Cc1ccc(C(=O)N2CCOC(c3nc(C(C)(C)C)n[nH]3)C2)c(=O)[nH]1 (centres undefined) | -10.02
COCCCNC(=O)c1c[nH]c2ccc(OC)cc12 | -17.1
Cc1ccccc1CC(=O)N(C)C1CCN(c2ccccn2)CC1 | -4.877
Cc1nc2c(c(C)c1CC(=O)NCc1ccco1)c(=O)[nH]n2C | 144
CC(C)(C)c1noc(CN2CCCN(Cc3cccs3)CC2)n1 | 1.032
O=C1N(c2ccc(Br)cc2)Cc2n[nH]c(=O)n21 | -3.118
CCS(=O)(=O)N(C)C1CCN(C(=O)c2cc(C)cc(C)c2)CC1 | 4.174
COc1nccnc1-c1cc(NC2CCNCC2)nc2[nH]ccc12 | -9.475
COCCC1CN(Cc2cn(CCC(N)=O)c3ccccc23)CCO1 (centres undefined) | -2.901
CN1CC(c2ccccc2)CC12CCN(C(=O)c1ccc(Cl)cn1)CC2 (centres undefined) | -6.025
CCOc1ncccc1CNc1cc(COC)ncn1 | -5.284
COC(=O)c1ccoc1CN(C)CC(=O)N(C)C | 115.3
Cn1ccc2cc(CC3COCCN(C(=O)c4ccccn4)C3)ccc21 (centres undefined) | 118.8
O=C(c1ccc[nH]1)N1CCCn2c(CN3CCCCC3)nnc2C1 | 104.7
